Results reported in PubChem BioAssay AID1117361 (Southern Research Institute, 2015).
The campaign covered roughly 3,600 compounds. About 900 (25%) were called active. The rule behind the calls is not given here. The list is a sample of the results. Results with a measured potency or affinity are listed apart.

biological target: Protein Tat (Human immunodeficiency virus type 1 group M subtype B (isolate HXB2)) (UniProt P04608); test: HIV-1 Tat–TAR interaction blockers – biochemical, fluorescence polarization, FAM-labeled TAR RNA, counter-screen for Vif-APOBEC3G degradation inhibitor project, dose response (AID 1117361); details: Tat-TAR RNA binding; series mostly up to 100 µM

Compound	outcome
C=CCSc1nnc(NC(=O)CSc2nnc(C)s2)s1	inactive
COc1ccc(C(=O)n2nc(-c3ccccc3)nc2SC)cc1	inactive
CCOc1ccc(NC(=O)C2CCCN(S(=O)(=O)c3c(C)n[nH]c3C)C2)cc1 (centres undefined)	inactive
CCCNC(=O)Cn1c2ccccc2c2nc(=O)cc(C)n21	inactive
CCOC(=O)c1c(C)[nH]c(C(=O)CSc2nnc(C3CC3)n2N)c1C	inactive
CN(C)S(=O)(=O)N1CCN(c2ccc(Cl)cc2)CC1	inactive
CCCC(=O)NC(C)C(c1cccs1)N1CCN(C)CC1 (centres undefined)	inactive
Cc1ccc(S(=O)(=O)N(C)c2ccccc2C(=O)N2CCCC2)cc1	inactive
COc1cc(C(=O)NNC(=S)NCc2ccco2)cc(OC)c1OC	inactive
O=C(NCCc1ccccc1)c1ccc2c(c1)N(Cc1ccccc1)C(=O)CS2=O (centres undefined)	inactive
O=C(NCc1ccco1)c1ccc2snnc2c1	inactive
CC(C)(C)c1ccc(S(=O)(=O)NCc2ccc(C(=O)NCc3ccccn3)cc2)cc1	inactive
O=C(Cc1ncn[nH]1)NCCc1ccccc1	inactive
O=C(CCS(=O)(=O)c1cccs1)Nc1ccc(C(=O)NCc2ccccc2)cc1	inactive
COc1ccc(CCNC(=O)Cn2nnc(-c3cccc(OC)c3OC)n2)cc1OC	inactive
CCS(=O)(=O)N1CCC(C(=O)NCc2ccccn2)CC1	inactive
COc1ccc(C(=O)NCc2cccnc2)cc1OC	inactive
CC(c1nnc(SCn2nnc3ccccc3c2=O)n1-c1ccc(Cl)cc1)N(C)C (centres undefined)	inactive
COc1cccc(-c2nc(CS(=O)(=O)CC(=O)NC3CC3)c(C)o2)c1	inactive
CCOc1ccc(N2CC(C(=O)NCC(=O)Nc3ccc(F)c(F)c3F)CC2=O)cc1 (centres undefined)	inactive
NS(=O)(=O)c1ccc(NC(=O)c2ccccc2C(=O)N2CCCCC2)cc1	inactive
CCN(C(=O)CCc1nc(-c2ccccc2F)no1)c1cc(OC)ccc1OC	inactive
COc1ccccc1NC(=O)COC(=O)c1cc2c(s1)CCC2	inactive

Compound	outcome
CCOC(=O)c1cccc2c(=O)c(C(=O)c3ccc(Cl)cc3)c(C(=O)OC)[nH]c12	inactive
C/C(=N\OC(=O)c1ccc(F)cc1)c1sc(-c2ccccc2)nc1C	inactive
CC1CCc2cc(F)ccc2N1C(=O)C1(C)CC1(Cl)Cl (centres undefined)	inactive
O=C(NCc1ccccn1)c1ccc(Cn2cc(Br)cn2)o1	inactive
C/C(=N\O)C(=O)NCc1ccccn1	inactive
O=C(NC1=CC(=O)c2ccccc2C1=O)c1ccccc1	inactive
Cc1ccc(NC(=O)CNC(=O)COc2ccccc2)nc1	inactive
COc1ccc2cc(C(=O)N3CCOCC3)sc(=O)c2c1OC	inactive
COc1ccc(/C=C(/NC(C)=O)C(=O)O)cc1	inactive
COc1ccccc1/C=C/C=C1N=C(/C=C/c2ccc(Cl)cc2)OC/1=O	inactive
COc1ccc(/C=C/C(=O)NC(=S)Nc2ccccn2)cc1	inactive
COc1ccc(OC)c(/C(O)=C/C(=O)C(=O)Nc2ccccc2OC)c1	inactive
CN1C(=O)CC(N2CCN(C(=O)c3ccccc3)CC2)C1=O (centres undefined)	inactive
Cc1cc(-n2ccnc2)n2c(nc3ccccc32)c1C#N	inactive
COc1cc(-n2cnnn2)ccc1S(=O)(=O)N1CCOCC1	inactive
CCCn1c(=O)c(-c2ccccc2)c(O)c2ccccc21	inactive
O=C1c2ccccc2S(=O)(=O)N1CC(O)COc1ccc(Br)cc1 (centres undefined)	inactive
CCOC(=O)C1C(c2ccc(O)c(OCC)c2)NC(=S)NC1(O)C(F)(F)F (centres undefined)	inactive
CS(=O)(=O)c1ccc(Cl)c(NC(=O)COC(=O)COc2ccc3c(c2)CCC3)c1	inactive
COc1ccc(CNC(=O)CN(CC2CCCO2)C(=O)CNS(=O)(=O)c2ccc(C)cc2)cc1 (centres undefined)	inactive
COc1cccc(CNC(=O)Cn2c(=O)oc3ccccc32)c1OC	inactive
COc1ccc(OC)c(/C(O)=C/C(=O)C(=O)Nc2cc(C)ccc2OC)c1	inactive
COc1ccc(OC)c(NC(=O)c2[nH]c(C)c(C(C)=O)c2C)c1	inactive

Compound	outcome
COc1ccc(CC(=O)OCc2cc3ccc(C)cc3[nH]c2=O)cc1	inactive
N=c1sccn1CC(=O)Nc1ccc2c(c1)CCC2	inactive
COc1ccc(OC)c(C2C(C(=O)c3cc4ccccc4o3)=C(O)C(=O)N2c2cc(C)on2)c1 (centres undefined)	inactive
CCC(C)NC(=S)NNC(=O)c1ccc(C(C)(C)C)cc1 (centres undefined)	inactive
Cc1cc2c(=Cc3ccc(N(C)C)cc3)c3ccccc3n2[n+]1C	inactive
COc1cccc(C=Nc2cc(C(C)C)c(O)cc2C)c1O	inactive
Oc1cccc(/C=N/NC(=S)NCCN2CCOCC2)c1O	inactive
COc1cccc(CC(NC(C)=O)C(=O)NC2CCN(S(=O)(=O)c3ccc4ccccc4c3)CC2)c1 (centres undefined)	inactive
COc1ccccc1N1CCN(CC(O)COCCOc2ccc(Br)cc2)CC1 (centres undefined)	inactive
CC(=O)Nc1ccc(C(=O)Nc2cccc(-c3cnc4ccccc4n3)c2)cc1	inactive
CC(=O)Nc1ccc(N/C=C/C(=O)C(C)(C)C)cc1	inactive
Cc1ccc(NC(=O)c2ccc(Cl)c(N3C(=O)C=CC3=O)c2)cc1	inactive
Cc1cc(C)c(C)c(OCCCOc2cccc3cccnc23)c1	inactive
Cc1nnc(SCC(=O)N2CCN(c3ccccc3)CC2)n1C1CC1	inactive
COC(=O)c1sccc1NC(=O)c1cc(-c2ccc(C)cc2C)nc2ccccc12	inactive
COc1ccc(/C=N/NC(=O)c2ccc3ccccc3c2)cc1OS(=O)(=O)c1ccc(NC(C)=O)cc1	inactive
Cc1ccc(C(=O)N/C(=C/c2cccnc2)C(=O)NCc2ccco2)cc1	inactive
O=C(CNC(=O)/C(=C\c1ccccc1)NC(=O)c1ccc(Br)cc1)OCc1ccccc1	inactive
O=C(NCC1CCCO1)c1ccc(CS(=O)(=O)Cc2ccc(F)cc2)o1 (centres undefined)	inactive
Cc1cc(C(F)(F)F)n2nc(C(=O)O)c(Cl)c2n1	inactive
O=C1NC(=Nc2ccc(F)cc2)SC1Cc1ccc(F)cc1 (centres undefined)	inactive
O=C(O)c1ccc(S(=O)(=O)c2ccc([N+](=O)[O-])cc2[N+](=O)[O-])cc1	inactive
COc1ccc(NC(=O)/C(C#N)=C\c2cc(C)n(-c3ccc(Oc4ccc([N+](=O)[O-])cn4)cc3)c2C)cc1	inactive
